Screens (PubChem)
USP17 block: inhibitors of human USP17 deubiquitinase | purified USP17, Ub-rhodamine cleavage fluorescence, 3 h | Ubiquitin carboxyl-terminal hydrolase 17-like protein 5 (Homo sapiens), A8MUK1 | inhibition, % at 50 µM | 47,000 compounds, 6.5% hits
UCHL1 block: inhibitors of human UCHL1 deubiquitinase. AID 1645859, 2021. inhibition, % at 20 µM. purified UCHL1, Ub-rhodamine cleavage fluorescence. Ubiquitin carboxyl-terminal hydrolase isozyme L1 (Homo sapiens), P09936. 47,000 compounds, 0.2% hits
USP8 block: inhibitors of human USP8 deubiquitinase. Ubiquitin carboxyl-terminal hydrolase 8 (Homo sapiens), P40818. purified USP8, Ub-rhodamine cleavage fluorescence, 30 min. inhibition, % at 20 µM. 47,000 compounds, 4.2% hits
USP30 block: inhibitors of human USP30 deubiquitinase | inhibition, % at 25 µM | purified USP30, Ub-rhodamine cleavage fluorescence | AID 1645860, 2021 | 47,000 compounds, 5.3% hits
Target sequence (Q70CQ3 whole entry, looked up): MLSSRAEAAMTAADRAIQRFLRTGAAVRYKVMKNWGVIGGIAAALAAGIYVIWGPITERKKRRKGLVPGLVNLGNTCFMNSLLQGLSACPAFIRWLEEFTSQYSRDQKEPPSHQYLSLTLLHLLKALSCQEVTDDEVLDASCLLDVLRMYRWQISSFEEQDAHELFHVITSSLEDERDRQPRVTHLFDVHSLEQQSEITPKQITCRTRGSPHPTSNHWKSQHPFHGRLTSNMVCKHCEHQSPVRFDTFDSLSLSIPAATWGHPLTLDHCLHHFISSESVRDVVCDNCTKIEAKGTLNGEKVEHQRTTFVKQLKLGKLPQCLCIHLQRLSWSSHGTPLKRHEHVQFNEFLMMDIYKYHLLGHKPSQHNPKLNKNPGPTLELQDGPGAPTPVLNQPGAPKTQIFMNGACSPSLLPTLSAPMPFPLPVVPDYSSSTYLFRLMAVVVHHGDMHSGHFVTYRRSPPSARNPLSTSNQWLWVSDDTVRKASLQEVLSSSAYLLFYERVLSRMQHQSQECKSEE
USP7 inh: inhibitors of human USP7 deubiquitinase; purified USP7, Ub-rhodamine cleavage fluorescence; 47,000 compounds, 0.3% hits; inhibition, % at 20 µM; Ubiquitin carboxyl-terminal hydrolase 7 (Homo sapiens), Q93009
USP10 inh: inhibitors of human USP10 deubiquitinase; Ubiquitin carboxyl-terminal hydrolase 10 (Homo sapiens), Q14694; AID 1645856, 2021; 47,000 compounds, 1.1% hits; purified USP10, Ub-rhodamine fluorescence, 60 min; inhibition, % at 20 µM
* = called active by the depositor; i = inactive; . = not tested or not shown. An excerpt weighted towards active compounds, which were near 13% of everything screened. No stated cut-off is given here; in the data, active means inhibition above about 30%; inactive means the rest.

SMILES	USP17 block	UCHL1 block	USP8 block	USP30 block	USP7 inh	USP10 inh
O=C(Cn1c(Cc2ccccc2)nc2ccccc21)N1CCc2ccccc21	26	0	49*	32*	0	-3
Cc1ccccc1OCC(=O)Nc1cccn2ncnc12	10	3	12	15	4	-1
Cn1c(-c2c(-c3ccccc3)n[nH]c2-c2ccccc2Cl)nc2ccccc21	-6	6	0	7	1	8
Nc1nc(/C=C/c2ccc(Cl)cc2)nc(-c2ccccc2O)n1	36*	-1	5	13	4	7
Cc1ccccc1Nc1nc(N)nc(CN2CCCCC2)n1	-10	-9	8	-85	-7	-7
CCc1nc(SCC(=O)Nc2ccc(Cl)c(Cl)c2)c2oc3ccccc3c2n1	25	2	-241	18	7	13
COc1ccc(NC(=O)CN2C(=O)c3ccccc3C2c2cn(C)c3ccccc23)cc1 (configuration not stated)	6	9	8	-19	7	3
COc1ccc(CNC(=O)CCCc2nnc3c(=O)n(-c4cc(C)cc(C)c4)ccn23)cc1	39*	6	78*	-1	20	35*
COc1ccc(CCCNc2ncc(-c3cc(C)no3)c(-c3ccco3)n2)cc1OC	22	3	-2	-109	1	2
CN1C[C@@H]2C[C@H](NS(=O)(=O)c3cccc(Cl)c3)CN2Cc2ccccc21	-20	0	6	-71	1	-9
CCN1CCc2nc(NC(=O)CCCOc3ccc(C(C)=O)cc3)sc2C1	44*	4	-23	36*	2	-5
CN=C(N)NCCC[C@H](N)C(=O)O	16	2	24	31*	2	0
Cc1nc(C2CN(Cc3scnc3C)CCO2)cc(=O)[nH]1 (configuration not stated)	1	-1	0	-3	0	-1
COc1cc(C2CC(=O)C3=C(C2)Nc2ccccc2N(C(=O)c2ccccc2)C3c2ccc(C)cc2)cc(OC)c1OC (configuration not stated)	-11	8	-8	-11	14	7
Cn1c(=O)n(Cc2cccc(Cl)c2)c(=O)c2cnc(-c3ccncc3)nc21	-141	-45	-65	-498	-39	-5
Nc1c(C(=O)Nc2ccc3c(c2)OCO3)sc2nc(-c3cccnc3)ccc12	61*	2	-27	-2	2	-6
CC(C)NC(=O)C1CCN(c2ccc(SCC(=O)Nc3ccccc3Cl)nn2)CC1	5	1	0	34*	3	1
O=C(CCCc1ccccc1)Nc1nnc(C2CC(=O)N(c3ccccc3)C2)s1 (configuration not stated)	41*	0	-1	.	3	8
CCc1nc(SCc2ccccc2C)c2oc3ccccc3c2n1	29	4	5	32*	4	4
Nc1nonc1C(=O)N1CC[C@@H]2[C@H]1CCCC(=O)N2Cc1ccccc1C(F)(F)F	-13	-2	-18	-3	-9	-3
NC1=CC(=O)C(Nc2ccccc2O)=CC1=O	42*	7	36*	-35	-8	9
O=C(/C=C/c1ccc(F)cc1)N1CCc2ccccc2C1	62*	2	88*	1	-3	1
CNC(=O)C1CNCCN1C(=O)Cc1c(C)[nH]c2ccc(Cl)cc12 (configuration not stated)	-19	-2	-88	-26	-2	-3
Cn1c(=O)c(N2CCOCC2)nc2c(OCc3ccccc3)nc(N)nc21	5	-1	-4	5	29	-2
CCn1cc(S(=O)(=O)NCc2cc(F)cc(F)c2)c2cccnc21	37*	5	48*	-44	-17	8
SMILES	USP17 block	UCHL1 block	USP8 block	USP30 block	USP7 inh	USP10 inh
O=C(Nc1ccccc1Cl)c1csc(Cc2c(Cl)cccc2Cl)n1	37*	5	26	48*	10	16
Cc1ccc2c(=O)c(C(=O)Nc3ccc(F)cc3)cn(CC(=O)NC3CCCC3)c2n1	.	-5	7	-47	0	-5
CCc1ccccc1NC(=O)Cn1c(=O)n(CC(=O)NCc2ccccc2Cl)c(=O)c2sccc21	26	-2	38*	15	14	29
Cc1[nH]c(C(=O)N2CCC(CC(=O)NCCN3CCCCC3)CC2)c(C)c1C	-2	-2	-1	-10	3	-6
Cc1nc2ncccc2c(=O)n1-c1ccc(NC(=O)c2ccc(F)cc2F)cc1	16	2	19	34*	7	3
Cn1ccc(CN2CCc3ccccc32)cc1=O	-8	-12	51*	-220	-14	-1
CC(C)(C)C(=O)N1CCC(c2cncc(-c3ccc(C(=O)O)cc3)n2)CC1	12	-1	19	6	3	-1
O=C(c1cc2c(s1)-c1ccsc1CC2)N1CCCCCC1	38*	6	12	46*	-21	12
O=C(CCc1cccnc1)N1CCCC2(CCCN2Cc2ccccc2F)C1 (configuration not stated)	-20	-2	-65	-3	-2	-6
CC1CCc2c(sc3nc(CCC(=O)NCc4ccc5c(c4)OCO5)[nH]c(=O)c23)C1 (configuration not stated)	-5	-2	45*	-54	-22	6
Cc1ccc(C)c(CN2C(=O)c3ccccc3Sc3ccc(C(=O)NCCCN4CCOCC4)cc32)c1	-2	7	-1	-117	6	0
COC(=O)[C@H]1[C@H](O)[C@H](C)[C@@H](O)[C@](C)(O)/C=C(\C)C2=C3C(=C(C)C(=O)c4c(O)c(c(C)c(OC(C)=O)c43)NC(=O)/C(C)=C/C=C\[C@@](C)(O)[C@@H](O)[C@@H](C)[C@H]1O)OCO2	26	-4	-83	-226	-42	-12
CN(Cc1ccccc1)S(=O)(=O)c1ccc(NC(=O)c2ccc(Cl)cc2)cc1	15	1	4	31*	9	7
Cc1ccc(Cc2nc(-c3ccc(=O)[nH]c3)no2)cc1	0	1	-4	-3	-17	1
O=C(Cn1c(C(F)(F)F)nc2cc3c(cc21)OCCO3)NC1CCCC1	35*	0	0	3	-2	0
Cc1ccc(NC(=O)Cc2nnc3ccc(-c4nc(C)no4)cn23)c(C)c1	10	-3	-134	9	-1	3
CC(C)c1ccc(NC(=O)c2cc3cccnc3n(C)c2=O)cc1	0	-2	0	-6	-2	-2
COc1ccc(C)cc1NC(=O)CN1C(=O)C2CCCC2=Nc2ccccc21 (configuration not stated)	82*	3	42*	77*	8	25
CC1=C[C@H]2N(c3ccccc31)[C@H](C(=O)C(C)(C)C)[C@@H](C(=O)c1ccco1)[C@]21C(=O)Nc2ccccc21	-57	-99	-84	-423	-82	-7
Cc1c(C#N)c2ccccc2n1CC(=O)NCc1ccc2c(c1)OCO2	40*	2	60*	22	4	25
